Data on 14 compounds can be found in PubChem BioAssay (EPA / NIEHS).

Inconclusive results are not listed. Calls of active or inactive are those of the source. Rule for the calls: active = hit-call score of the fitted dose curve at least 0.9, where 1 is the maximum; inconclusive = response in the unintended direction; inactive = score below 0.9.

The target of the test is Cytochrome P450 2C19 (Homo sapiens) (UniProt P33261). Briefly: NVS_ADME_hCYP2C19: NovaScreen (NVS) CYP450-related Enzyme Activity (ADME) Assay for human CYP2C19 (AID 2283113).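 For AC50: potency for inhibition seen as loss of fluorescent signal.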 As for the experimental part: NVS_ADME_hCYP2C19 is a biochemical, single-readout assay that uses extracted gene-proteins from insect cells in a cell-free assay. Measurements were taken 1 hour after chemical dosing in a 96-well plate.NVS_ADME_hCYP2C19 is one of one assay component(s) measured or calculated from the NVS_ADME_hCYP2C19 assay. It is designed to make measurements of enzyme activity, a form of enzyme reporter, as detected with fluorescence intensity signals by Fluorescence technology.Data from the assay component NVS_ADME_hCYP2C19 was analyzed into 1 assay endpoint. This assay endpoint, NVS_ADME_hCYP2C19, was analyzed in the positive analysis fitting direction relative to Acetonitrile as the negative control and baseline of activity. Using a type of enzyme reporter, loss-of-signal activity can be used to understand changes in the enzymatic activity as they relate to the gene CYP2C19. Furthermore, this assay endpoint can be referred to as a primary readout, because this assay has produced multiple assay endpoints where this one serves a enzymatic activity function. To generalize the intended target to other relatable targets, this assay endpoint is annotated to the cyp intended target family, where the subfamily is xenobiotic metabolism.
Binding assays used specific radioligands (tritiated, iodinated) with non-radioactive competitive displacement ligands in agonist or antagonist protocols (as indicated) and various reference compounds and inhibitors to titrate specific binding to receptors and transporters. Most enzyme assays (CYPs, kinases, phosphatases, proteases, HDACs) used recombinant protein and specific substrates (fluorescence mostly, some colorimetric and radioactive) and inhibitors, followed by a biochemical separation of substrate and product. All assays for the biochemical HTS were initially run in duplicate at a single concentration (10 uM for CYP450 assays and 25 uM for all others). […] Each assay was run with positive and negative controls, and concurrent controls on every plate. The follow-up (secondary) screen tested active chemical-pairs in concentration series, as well as a few additional assays not tested in the primary screen, some selected negative inactives, and several cases re-run in the concentration series for confirmatory purposes.
What is called AC50 is the midpoint of the concentration-response curve, whichever way the signal moves. Take `CC(C)C(=O)Nc1ccc([N+](=O)[O-])c(C(F)(F)F)c1`: the AC50 was 3.2 µM (active).

For `NNC(=O)c1ccncc1`, the AC50 was 1.49 µM (active).

In the case of `O=C(NO)C1(NS(=O)(=O)c2ccc(Oc3ccc(F)cc3)cc2)CCOCC1`, the result was inactive.

For the compound `CCCOc1ccc(S(=O)(=O)N2CCN(CC)CC2)cc1-c1nc2c(CC)n(Cc3ccccn3)nc2c(=O)[nH]1`, the AC50 was 1.45 µM (active).

As for `c1ccc(C(O[C@@H]2CCCN(CCc3ccc4c(c3)OCO4)C2)c2ccccc2)cc1`, the AC50 is 5.04 µM (active).

In the case of `Cc1nccn1-c1ccc(Sc2cccc(C3(C(N)=O)CCOCC3)c2)cc1`, the AC50 is 5.95 µM (active).

On to `NC(=O)N1c2ccccc2C=Cc2ccccc21`, for which the result was inactive.

`OCc1c[nH]c2ccccc12`: the AC50 is 0.574 µM (active).

Turning to `CCCC(CCC)C(=O)O`, the AC50 is 10 µM (active).

Turning to `CCCCCCOC(=O)CC(CC(=O)OCCCCCC)(OC(=O)CCC)C(=O)OCCCCCC`, the concentration at half-maximal activity (AC50) was 2.71 µM (active).

For the compound `CCCCCCCCCC`, the concentration at half-maximal activity (AC50) is 5.72 µM (active).

Regarding `COCc1nnc(-c2ccc[n+]([O-])c2)n1-c1c(Cl)c(Cl)cc2[nH]c(=O)c(=O)[nH]c12`, the AC50 was 4.13 µM (active).

Consider `C=CCc1cc(S(=O)(=O)c2ccc(O)c(CC=C)c2)ccc1O`, for which the AC50 was 0.164 µM (active).

With `S=P(N1CC1)(N1CC1)N1CC1`, the AC50 is 5.2 µM (active).
